Compounds with a hit are over-represented: about 3.5% of the library has one in this group of screens.
MITF primary: inhibitors of human MITF | O75030 | AlphaScreen MITF homodimerization, bead proximity signal | inhibition, % at 2.6 µM | actives 0.91% (n = 650,000) | AID 1259374; in the data active = inhibition above about 50%
FBW7 activator: human FBW7 E3 ligase activation, primary screen; Q969H0; AlphaScreen FBW7–phospho-cyclin E peptide binding, activator screen; normalized activity (activation), % at 26.1 µM; actives 0.13% (n = 650,000); AID 1259310; in the data active = normalized activity above about 1.9%;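 also: purified mutant Fbw7 with reduced substrate affinity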
Target sequence (Q969H0 whole entry, looked up): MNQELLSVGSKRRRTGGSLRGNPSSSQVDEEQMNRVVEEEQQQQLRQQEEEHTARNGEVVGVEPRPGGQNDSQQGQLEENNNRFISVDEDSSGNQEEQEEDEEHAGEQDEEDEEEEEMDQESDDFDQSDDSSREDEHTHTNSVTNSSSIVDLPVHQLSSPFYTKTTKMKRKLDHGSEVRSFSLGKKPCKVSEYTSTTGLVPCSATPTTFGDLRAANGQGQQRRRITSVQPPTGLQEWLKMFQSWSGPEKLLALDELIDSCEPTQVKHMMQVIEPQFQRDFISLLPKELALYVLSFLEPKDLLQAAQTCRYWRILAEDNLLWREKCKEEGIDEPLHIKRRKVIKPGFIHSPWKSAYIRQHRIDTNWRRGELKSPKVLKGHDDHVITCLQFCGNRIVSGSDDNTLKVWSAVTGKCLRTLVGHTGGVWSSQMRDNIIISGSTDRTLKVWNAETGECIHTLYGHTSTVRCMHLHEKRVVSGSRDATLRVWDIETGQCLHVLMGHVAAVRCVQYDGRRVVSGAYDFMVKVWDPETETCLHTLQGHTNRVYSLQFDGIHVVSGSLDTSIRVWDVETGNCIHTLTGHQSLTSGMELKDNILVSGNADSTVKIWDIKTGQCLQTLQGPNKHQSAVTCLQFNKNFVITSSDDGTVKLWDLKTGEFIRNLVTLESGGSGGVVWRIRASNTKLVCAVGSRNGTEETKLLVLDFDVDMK
TEAD-YAP inh: TEAD-YAP interaction inhibition; inhibition, % at 9.12 µM; AID 1259422; HEK-TIYL cells, TEAD-Gal4/YAP UAS-luciferase luminescence; actives 1.4% (n = 640,000); in the data active = inhibition above about 32%
GPR151 ag: human GPR151 activation; activation, % at 11.2 µM; actives 1% (n = 650,000); AID 1508602; PathHunter beta-arrestin GPR151 cells, luminescence; in the data active = activation above about 4.9%
MITF inh conf: human MITF inhibition, confirmation. actives 16% (n = 4,700). AlphaScreen MITF homodimerization, biotin/His-MITF beads. inhibition, % at 2.6 µM. shares compounds with MITF primary;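 active = inhibition above a cutoff derived from the DMSO control wells, cut at about 28% in these data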;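 also: inhibitors lower the bead chemiluminescence by keeping MITF from dimerizing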
AlphaScreen DR: counter-screen: compounds optically interfering with AlphaScreen; shares compounds with MITF primary; AlphaScreen optical interference counterscreen, cell-free; IC50, µM; actives 6% (n = 480); AID 1259373; call rule not given here
AS interf ctr: AlphaScreen optical interference, counter-screen | inhibition, % at 2.6 µM | LysRS AlphaScreen counterscreen, signal interference, triplicate | shares compounds with MITF primary | actives 7.6% (n = 4,700);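 active = inhibition above a cutoff derived from the DMSO control wells, cut at about 30% in these data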
Of the large screens only hits and unclear results are named; the others gave an inactive call (follow-up assays come after a bar, where shown).

OCCCNc1ccc2ncc(-c3ccccc3CO)n2n1	none
COc1ccc(C)cc1NC(=O)CCN1CCOCC1	none
C=CCNC1CCN(c2ccc(NC(=O)c3ccc(OC)cc3)cc2)CC1	MITF primary 60 | MITF inh conf inactive | AS interf ctr inactive
COc1cc(-c2nc3sc4c(c3c(=O)[nH]2)CCCC4)ccc1OC(=O)c1ccc(F)cc1	MITF primary 75 | MITF inh conf inactive | AS interf ctr inactive
O=C(c1cccc(Cl)c1)N1CCN(C2CCCC2)CC1	MITF primary 52.7 | MITF inh conf inactive | AS interf ctr inactive
CCCNC(=O)c1cccc(N2CCC(N3CCOCC3)CC2)n1	none
Clc1ccccc1CN1CCN(C2CCCC2)CC1	MITF primary 74 | MITF inh conf inactive | AS interf ctr inactive
CCCCNC(=O)CSc1nc2ccc([N+](=O)[O-])cc2s1	none
Cc1cccc(CN2CCN(C(=O)c3ccc(F)cc3)CC2)c1	MITF primary 67.6 | MITF inh conf inactive | AS interf ctr inactive
COC(=O)c1ccccc1NC(=O)c1csc2c1CCC(C)C2 (centres undefined)	none
CC(=O)c1ccc(S(=O)(=O)N2CCc3nc(N4CCCCC4)[nH]c(=O)c3C2)cc1	none
CC(C)(C)NCC(=O)Nc1c2c(nc3c1CCC3)CCC2	none
Cc1nn(C)c(C)c1CCC(=O)N1CCN(c2ncccn2)CC1	MITF primary 72 | MITF inh conf inactive | AS interf ctr inactive
COc1cc(CN2CCN(Cc3ccccc3Cl)CC2)c([N+](=O)[O-])cc1OC	MITF primary 82 | MITF inh conf inactive | AS interf ctr inactive
O=C(CSc1ccc(-c2ccc3c(c2)OCO3)nn1)N1CCCC1	none
Cc1c(Cl)cccc1NC(=O)c1ccccc1C(=O)O	none
Cc1ccc(NC(=O)CSc2nc(C(C)C)nc3c2c(=O)n(C)c(=O)n3C)c(C)c1	none
CCOC(=O)N1CCN(c2c(NCCN3CCCCCC3)c(=O)c2=O)CC1	none
O=C(O)c1ccc(CNC(=O)c2cocc2C(=O)O)o1	MITF primary 55 | MITF inh conf 38 | AlphaScreen DR inactive | AS interf ctr inactive
O=S1(=O)CCC(N2COc3c(cc(Cl)c4cccnc34)C2)C1 (centres undefined)	MITF primary 55 | MITF inh conf 39 | AS interf ctr 91
CCN1CCN(CCOc2ccccc2OCc2ccccc2)CC1	MITF primary 66 | MITF inh conf inactive | AS interf ctr inactive
COc1cc(C=O)ccc1OC(=O)c1ccc([N+](=O)[O-])cc1Cl	none
COc1ccccc1NC(=O)c1ccccc1NC(=O)c1ccccc1	none
CCCNC(=O)C1CCC(CNS(=O)(=O)c2ccc(OC)cc2)CC1 (centres undefined)	none
COc1cccc(CN2CCCC(C(=O)N3CCCCC3)C2)c1 (centres undefined)	MITF primary 69 | MITF inh conf inactive | AS interf ctr inactive
O=C1NC(=O)C(Cc2cc(Cl)c3cccnc3c2O)C(=O)N1	MITF primary 58 | MITF inh conf 82 | AS interf ctr 85
O=C(CNCc1ccc(F)cc1)Nc1ccc(C(=O)N2CCCCC2)cc1	MITF primary 69 | MITF inh conf inactive | AS interf ctr inactive
COc1cc(Nc2cccc(C(N)=O)c2)cc(OC)c1OC	MITF primary 72.8 | MITF inh conf inactive | AS interf ctr inactive
COc1cc(CN2CCN(Cc3cc(OC)c4c(c3)OCO4)CC2)cc2c1OCO2	MITF primary 54 | MITF inh conf inactive | AS interf ctr inactive
Cc1ccc(Nc2nc(NCCN3CCOCC3)nc3nccnc23)cc1C	MITF primary 61 | MITF inh conf inactive | AS interf ctr inactive
CCc1ccc(CN2CCN(S(=O)(=O)CC)CC2)cc1	MITF primary 51 | MITF inh conf inactive | AS interf ctr inactive
CCN1CCN(CCOc2ccc(I)cc2)CC1	MITF primary 64 | MITF inh conf inactive | AS interf ctr inactive
O=C(O)c1ccccc1-c1ccc(/C=C/[N+](=O)[O-])o1	MITF primary 81 | MITF inh conf 73 | AlphaScreen DR inactive | AS interf ctr inactive
O=C(c1cccc(OC2CCN(CC3CC=CCC3)CC2)c1)N1CCOCC1 (centres undefined)	none
O=S(=O)(c1cc(Br)c(Br)s1)N1CCN(c2ccccc2F)CC1	none
CCOCCCNCC(=O)N1c2ccc(C)cc2C(C)CC1(C)C (centres undefined)	MITF primary 56 | MITF inh conf inactive | AS interf ctr inactive
Clc1ccc(SCCOCCN2CCNCC2)cc1	MITF primary 59 | MITF inh conf inactive | AS interf ctr inactive
Cc1cc(NC(=O)c2cccc([N+](=O)[O-])c2)no1	none
Nc1cc(Oc2ccc(O)c(N)c2)ccc1O	MITF primary 111 | MITF inh conf 117 | AS interf ctr 78
CCC(C)NCCOc1ccc(OC)cc1 (centres undefined)	none
C/C(=C\CO)CC[C@H](C)CCC[C@H](C)CCCC(C)C	MITF primary 104.8 | MITF inh conf inactive | AS interf ctr inactive
CN1CCN(CCOCCOc2cccc(Br)c2)CC1	MITF primary 72 | MITF inh conf inactive | AS interf ctr inactive
O=[N+]([O-])c1cccc(OCCCN2CCN(Cc3ccccc3)CC2)c1	MITF primary 76 | MITF inh conf inactive | AS interf ctr inactive
COCc1cc(C)nc2sc3c(=O)n(-c4ccc(C)cc4C)nnc3c12	none
C/C=C/c1ccc(OCCCNC(C)CC)c(OC)c1 (centres undefined)	MITF primary 83 | MITF inh conf inactive | AS interf ctr inactive
Cc1cccc2cc(CN(Cc3ccccc3)C(=O)C3CCC3)c3nnnn3c12	none
CCc1cccc(NC(=O)Nc2ccccc2)c1	none
COc1ccc(CN2CCN(Cc3ccc(F)cc3)CC2)cc1OCc1ccccc1	MITF primary 79 | MITF inh conf inactive | AS interf ctr inactive
O=C(O)COc1cccc(/C=N/NC(=O)Cn2nnc(-c3ccccc3Cl)n2)c1	none
Cc1ccc(/C=C2\N=C(c3ccccc3Cl)OC2=O)c(C)c1	none
CCCCNc1nc(-c2cc(OC)ccc2OC)cs1	MITF primary 59 | MITF inh conf inactive | AS interf ctr inactive
O=C(NCc1ccc2c(c1)OCO2)C1(S(=O)(=O)c2ccc(Cl)cc2)CC1	MITF primary 87.8 | MITF inh conf inactive | AS interf ctr inactive
O=C(CSc1nsc(SCC(=O)Nc2ccc(Cl)c(Cl)c2)n1)Nc1ccc(Cl)c(Cl)c1	MITF primary 59 | MITF inh conf 39 | AS interf ctr inactive
Nc1ccc(-c2nc3ccc(N)cc3[nH]2)cc1	none
COc1ccc(-c2c(C)oc3cc(OCC(N)=O)ccc3c2=O)cc1OC	MITF primary 61.3 | MITF inh conf inactive | AS interf ctr inactive

High-throughput results (PubChem)
